ChEMBL document CHEMBL3988442, “University of Dundee, Small-Polar-MMV Screening Library” (2021)
The campaign covered roughly 48,000 compounds. About 13,000 (27%) showed an effect of 50% or more. Some of the results follow.

Test system: Wolbachia pipientis
Test: Anti-Wolbachia Cell-Based Screen
Format: functional
Parameters: scale not given: in the data most compounds retested in dose-response had high values
Conditions: 5 µM

Row | Structure (SMILES) | Percent Effect [%]
1 | O=C(Nc1ccccc1)N1C[C@H]2C[C@H](C(=O)N3CCCC3)[C@@H](C1)O2 | 100.5
2 | COc1ccc(-c2nc(C3CCNCC3)cc3c2ncn3C)cc1.Cl.Cl | -43.66
3 | COCC1CN(c2ccc(C)nn2)Cc2cnn(C)c21.O=C(O)C(F)(F)F.O=C(O)C(F)(F)F (stereo unspecified) | 88.37
4 | Fc1cccc(N2CCc3ncnc(C4CC4)c3CC2)c1 | 8.314
5 | CCN(CC)C1(Cc2cc(-c3ccccn3)on2)COC1 | -7.749
6 | Cc1cc(N2CCN(C(=O)C(C)n3ccnc3C(C)C)CC2)cc(C)n1 (stereo unspecified) | 8.833
7 | O=C(NC1CCN(c2cc(-n3ccnc3)ncn2)CC1)c1ccncc1 | 4.759
8 | O=C(COc1cccc(F)c1)N1C[C@H](CO)C[C@H](CN2CCCC2)C1 | -0.9347
9 | Cc1c(C(=O)N2CCC(c3nc(C)n4ccsc34)CC2)cnn1C | 112.4
10 | O=C(NCc1nnc2n1CCCCC2)N1CCC2(CCCCC2)C1 | -0.2574
11 | O=C(NCCc1nc(-c2ccccn2)no1)c1ccc(C2CCCO2)s1 (stereo unspecified) | 1.168
12 | Cc1nnc([C@@H]2CC[C@@H]3[C@@H](CCN3S(C)(=O)=O)O2)o1 | 4.456
13 | CCC(Nc1ccc(Oc2cccc(C#N)c2)cc1)C(N)=O (stereo unspecified) | 18.43
14 | Cc1nnc(N2CCOC(Cn3cccn3)C2)c(C#N)c1C (stereo unspecified) | -2.698
15 | O=S(=O)(c1ccc(C(F)(F)F)cc1)N1CCC(OCc2ccccn2)C1 (stereo unspecified) | -13.15
16 | Cc1cnn(CC2CCCN2CC(=O)N(C)Cc2ccco2)c1 (stereo unspecified) | -7.327
17 | Cc1cc(C)n(CC2CCCN2CCc2ccncc2)n1 (stereo unspecified) | -8.858
18 | O=C1CN(C(=O)C2CCOC2)CCN1Cc1ccc(Cl)cc1 (stereo unspecified) | -11.12
19 | COc1ccsc1C(=O)N1CCCN(Cc2cscn2)CC1 | 127
20 | Cc1cc(CNc2ccnn2C)ccc1-n1cncn1 | 1.687
21 | CC(Oc1cccc(F)c1)C(=O)N(CC(N)=O)C1CCCC1 (stereo unspecified) | -28.68
22 | CC(CO)NS(=O)(=O)c1cccc(C(C)C)c1 (stereo unspecified) | -1.865
23 | Cl.O=S(=O)(N1CCCCC1)N1CCc2nc(C3CCNCC3)ncc2C1 | -9.776
24 | COCCN1CCCC(O)(CN2CCCN(c3ncccn3)CC2)C1=O (stereo unspecified) | -4.112

Row | Structure (SMILES) | Percent Effect [%]
25 | CN(C)C(=O)COC[C@]12COC[C@H]1CN(Cc1ccoc1)C2 | -6.231
26 | CN(C)CC1(O)CCCN(c2nc(-c3ccccc3)no2)CC1 (stereo unspecified) | -0.08727
27 | CCc1cnc(N)nc1NCCCN1CCCCC1CO (stereo unspecified) | 90.38
28 | Cc1ccccc1SC1CCN(C(=O)CCCS(N)(=O)=O)CC1 | 85.51
29 | C=C/C=c1\c(=C/C)oc2c(NCc3ccccc3)nc(C)nc12 | 116.4
30 | Cl.Cl.Cl.O[C@@H]1C[C@@](CNCc2ccccn2)(COc2cccnc2)C[C@@H]1O | -17.47
31 | CC(C)Nc1nc2c(c(NC3CC3)n1)CN(C(=O)c1ccncc1)CC2 | 1.63
32 | O=C(C1CCC1)N1CC[C@H](O)[C@@H]1Cc1cccnc1.O=C(O)C(F)(F)F | 95.67
33 | O=C(O)C(F)(F)F.O=C(O)C(F)(F)F.c1cncc(COCc2nnc3n2CCN(CC2CC2)C3)c1 | -1.478
34 | Cc1cc2nc(C(C)C)cc(NCCNc3ncccc3C)n2n1 | 112.1
35 | CS(=O)(=O)NC1CCN(C(=O)NCc2cc[nH]n2)CC1 | 108.2
36 | Cc1cccc(C(=O)NC2CCN(c3cnn(C)c3)C2=O)c1C (stereo unspecified) | 3.687
37 | CCOC(=O)N1CCN(Cc2ccc(OCc3nccn3C)cc2)CC1 | 3.799
38 | Cc1nc(COC[C@@H]2CCC[C@@]23CNCCO3)cs1.Cl.Cl | -7.746
39 | CC(c1ccccc1Cl)N1CCN(C(=O)c2ccc(=O)[nH]c2)CC1 (stereo unspecified) | -13
40 | CN(C(=O)CN1CCC(c2cc3ccccc3[nH]2)CC1)C1CC1 | -16.32
41 | CN1C(=O)[C@H](OC(N)=O)[C@@H](C(=O)Nc2ccccc2)C12CCNCC2 | 104.3
42 | Cc1ccnn1CCN1CCCC2(CCC(=O)N(C3CCCC3)C2)C1 (stereo unspecified) | 107.9
43 | CS(=O)(=O)NC(=O)c1cc(Cl)c2c(c1)OCCCO2 | 1.063
44 | O=C(Nc1ccc(F)cc1)C1CCc2ccccc2N1 (stereo unspecified) | 3.241
45 | Cn1cc(CNC2CCc3ncnn3C2)c(-c2cccnc2)n1 (stereo unspecified) | -2.662
46 | CN1CCOC(c2cncc(CCC(N)=O)n2)C1 (stereo unspecified) | 120.9
47 | Cc1cnn(CC2CCCN2C(=O)c2cccc3c2OCO3)c1 (stereo unspecified) | -6.859
48 | Cc1ccc2[nH]c(C(=O)NCCCn3ccnn3)c(C)c2c1 | -11.21

Row | Structure (SMILES) | Percent Effect [%]
49 | O=C(Nc1ccc(-c2cscn2)cc1)C1CCCN(Cc2ccon2)C1 (stereo unspecified) | -5.748
50 | CCN1C(=O)CCC12CCN(S(=O)(=O)c1ccc(C#N)cc1)CC2 | 5.403
51 | CC(C)(C)CCN1CCCC(Cn2cc(CCO)nn2)C1 (stereo unspecified) | -5.43
52 | CCOC(=O)CNC(=O)N1CCN(c2ncccn2)CC1 | -13.49
53 | Cc1cc(C(=O)Nc2ccc(N3CCCC3)cn2)ccc1-n1cncn1 | -6.985
54 | CCn1nc(C)c2ncnc(NCCCN3CCOCC3)c21 | 9.832
55 | COCCN1CC2(CCCN(c3ncc(Cl)cc3F)C2)CCC1=O (stereo unspecified) | 2.913
56 | COc1ccc(Br)cc1CCC(=O)N1CCC(O)CC1 | -2.628
57 | COCC1CN(c2ccc(C)nn2)Cc2cnn(CC3CCOCC3)c21.O=C(O)C(F)(F)F.O=C(O)C(F)(F)F (stereo unspecified) | 113.1
58 | CCCNC(=O)c1cc2c(nc1O)CCC(C)C2 (stereo unspecified) | 4.186
59 | CC(=O)NCCNc1nc(C2CCCC2)nc2c1cnn2C | -24.98
60 | O=C(CCc1ccccc1)N1CC(n2cncn2)C1 | 125.3
61 | CN1CCN(C(CNC(=O)c2ccc(Cl)cc2F)c2cccs2)CC1 (stereo unspecified) | -14.94
62 | COC(=O)c1cc(CN2CCN(c3nc(C)cnc3C)CC2)ccc1O | -22.17
63 | CN(Cc1cncs1)C1CCN(C(=O)OC(C)(C)C)CC1 | 3.797
64 | CCN(CC(F)(F)F)C(=O)C1CCCN(Cc2cscn2)C1 (stereo unspecified) | 6.1
65 | CC(C)CN1CC(c2nc(C3CC3)n[nH]2)CC1=O (stereo unspecified) | 4.423
66 | CN(Cc1c(F)cccc1Cl)C(=O)Nc1cnn(CC(N)=O)c1 | -4.374
67 | O=C(Nc1ccnc(OC2CCOC2)c1)c1cc(F)ccc1F (stereo unspecified) | -0.1893
68 | CC(=O)N1Cc2ccccc2OC2(CCN(C(=O)C3CC3)CC2)C1 | 187.7
69 | COC1CN(C(=O)NCC(N)=O)CCC(=O)N(C)c2ccccc21 (stereo unspecified) | 111.8
70 | CSCC(=O)Nc1ncc(I)cc1C | -3.012
71 | Cc1nccnc1N1Cc2cnn(Cc3ccc(F)cc3)c2C1 | 9.58
